We go through 40 compounds from the supplement of paper PMC10941209.

Each structure is given as a SMILES string.

For the test, the system named is Toxoplasma gondii RH 2F1 tachyzoites (intracellular in HFF). Kind of test: parasite survival relative to DMSO control; higher = less antiparasitic activity, active = 20 or less. To be noted: 1 µM; 72 h. Here is the method: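 Primary single-dose screen of the MMV Pandemic Response Box at 1 uM against T. gondii RH-2F1 (beta-galactosidase) tachyzoites in HFF cells, 72 h at 37 C. Parasite growth read by CPRG absorbance at 570 nm and normalised to DMSO-treated infected controls (% survival); pyrimethamine was the reference drug. The paper calls at least 80% inhibition a hit.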
Regarding `O=c1oc2ccc(Br)cc2cc1CSc1ncc[nH]1`, the parasite survival was 63.6% (inactive).
For `O=C(N[C@H](CCS)C(=O)N[C@H](Cc1ccccc1)C(=O)O)c1cc2ccccc2[nH]1`, the parasite survival was 45.8% (inactive).
Take `CCC(C)n1ncn(-c2ccc(N3CCN(c4ccc(OCC5COC(Cn6cncn6)(c6ccc(Cl)cc6Cl)O5)cc4)CC3)cc2)c1=O` (stereo not given): the parasite survival is 3.93% (active).
Under `O=S(=O)(Nc1cccc2cccnc12)c1ccccc1` stands 24.5% (inactive); under `O=C(O)/C=C/C=C/c1cccc(Oc2cc(Cl)cc(Cl)c2)c1`, 36.2% (inactive).
Under `COC1CC2CCC(C)C(O)(O2)C(=O)C(=O)N2CCCCC2C(=O)OC(C(C)CC2CCC(OCCO)C(OC)C2)CC(=O)C(C)/C=C(\C)C(O)C(OC)C(=O)C(C)CC(C)/C=C/C=C/C=C/1C` (stereo not given) stands 56.8% (inactive).
To `COc1nc2ccc(Br)cc2cc1[C@@H](c1ccccc1)[C@@](O)(CCN(C)C)c1cccc2ccccc12` belongs 14% (active); to `COc1ccc(NC(=O)CC2Sc3ncnn3C2=O)cc1` (stereo not given), 22.1% (inactive).
In the case of `CC(C)c1ccc(COc2cccc(-c3cc([S+](C)[O-])c(C#N)c(=O)[nH]3)c2)cc1` (stereo not given), the parasite survival was 13.2% (active).
Under `CCc1cc(CCCOc2c(C)cc(-c3noc(C(F)(F)F)n3)cc2C)on1` stands 55.4% (inactive); under `Nc1nc(F)nc2c1ncn2[C@H]1O[C@@H](CO)[C@H](O)[C@@H]1O`, 30% (inactive); under `Oc1ccc(NCc2ccccc2OCc2ccccc2)cc1`, 39.5% (inactive).
Regarding `C[C@@H](O)[C@H](N)C(=O)NS(=O)(=O)c1cccc(-c2ccc3[nH]ncc3c2)c1`, the parasite survival is 40.1% (inactive).
Under `CCNC(=O)Nc1cc(-c2ccccc2)c(-c2cncc(C(=O)O)c2)cn1` stands 33% (inactive).
Under `CCCCc1ccc(S(=O)(=O)Nc2cc(C)on2)cc1` stands 39.1% (inactive).
Under `Cc1c(CN(C)C(=O)/C=C/c2cnc3c(c2)C(C)(C)C(=O)N3)oc2ccccc12` stands 54.1% (inactive); under `CCCCc1ccc(-c2cc(C(=O)O)cc(-c3ccc(Cl)cc3)n2)cc1`, 40.8% (inactive).
As to `CCC[C@H](NC(=O)[C@@H]1[C@H]2CCC[C@H]2CN1C(=O)[C@@H](NC(=O)[C@@H](NC(=O)c1cnccn1)C1CCCCC1)C(C)(C)C)C(=O)C(=O)NC1CC1`, the parasite survival is 46.8% (inactive).
To `CC(=O)Oc1ccccc1C(=O)Nc1ncc([N+](=O)[O-])s1` belongs 75.8% (inactive); to `CCOc1ccc(C(=O)NCCc2ccccc2)cc1`, 60.8% (inactive).
Under `Nc1cc(-c2nc3ccccc3[nH]2)n[nH]c1=O` stands 43% (inactive); under `CN(O)C(=O)c1cc2c(CN3CCC[C@H]3C(N)=O)cn(Cc3ccc(F)cc3)c2cn1`, 76.7% (inactive).
Under `CC1CCc2c(N3CCC(O)CC3)c(F)cc3c(=O)c(C(=O)O)cn1c23` (stereo not given) stands 51% (inactive).
As for `Clc1cccc(-c2nnc(-c3ccccc3)o2)c1`, the parasite survival was 62.8% (inactive).
To `CCC(C)NCC(O)Cn1c2ccc(Cl)cc2c2cc(Cl)ccc21` (stereo not given) belongs 26.8% (inactive).
On to `Oc1cc(-c2cccc3ccccc23)[nH]n1`, for which the parasite survival is 55.1% (inactive).
To `CCc1c(O)nc2ccc(F)cc2c1OCC1CCC1` belongs 41% (inactive); to `CN(C)CCCNC(=O)c1ccc(-c2cc(O)c3ncccc3c2)cc1`, 81.2% (inactive).
To `Cc1ccc(Oc2ccccc2-c2csc(N=C3NCCCN3)n2)c(C)c1` belongs 30.1% (inactive); to `O=S(=O)(NCB(O)O)c1cc2c(Cl)ccc(Cl)c2s1`, 54.4% (inactive); to `CCO/N=C/c1ccc(OCCCCN2CCN(c3ccncc3)C2=O)cc1`, 47.7% (inactive).
To `c1ccc(Cn2c(-c3ccccn3)nc3ccccc32)cc1` belongs 61.7% (inactive); to `Clc1cc2nc(C3CCNCC3)n(Cc3ccc(CNCCc4c[nH]cn4)cc3)c2cc1Cl`, 66.5% (inactive); to `Oc1c(C(Nc2ccccn2)c2ccccc2)ccc2cccnc12` (stereo not given), 23.6% (inactive).
Consider `O=C(CCc1ccc2c(c1)OCO2)NCc1ccc(-c2ccccc2F)cc1`, for which the parasite survival was 54.9% (inactive).
Under `O=C(/C(=C/c1ccc(Cl)cc1Cl)n1ccnc1)c1ccc(Cl)cc1` stands 10.2% (active).
Under `CS(=O)(=O)c1ccc(Oc2ccc(Cl)cc2)cc1` stands 54.5% (inactive).
On to `CCNC(=O)Nc1cn2c(-c3ncc(CC)cn3)cc(-c3cccnc3)cc2n1`, for which the parasite survival is 34.6% (inactive).
Take `CC1(C)Cc2c(C#N)c(SCCc3ccccc3)nc(N3CCOCC3)c2CO1`: the parasite survival is 39.6% (inactive).
To `Clc1cc(Cl)c2c(c1)CCc1ccccc1C2n1ccnc1` (stereo not given) belongs 7.97% (active).
